Experimental findings from ChEMBL document CHEMBL4513216, “Probing the Open Global Health Chemical Diversity Library for Multistage-Active Starting Points for Next-Generation Antimalarials” (ACS Infect Dis, 2020) are described below.

Structures are written as SMILES. In all, about 69,000 compounds went through this assay and about 8,600 (12%) showed an effect of 50% or more. What follows is part of a selection rich in strong results, with near analogues and random picks from the rest.

This experiment has as its system Plasmodium berghei. Briefly: Screen against P. berghei liver stage (PbLuc), transformed with Luciferase, at 10uM. The experiment is classed as functional, HepG2. The conditions noted are these: tested at 10 uM.
Turning to `Cc1cnn(CC2CCCN2C(=O)c2csc(-c3nnc[nH]3)n2)c1` (stereo unspecified), the INHIBITION was -73.2%.
Turning to `CCOC(=O)CN1CCC2(CC1)CC(=O)c1ccc3ccccc3c1O2`, the INHIBITION is 31.2%.
Consider `Cn1ccc(CN2CCCC23CCN(Cc2cccc(F)c2)CC3)n1`, for which the INHIBITION came out at 56.6%.
The result for `CC(C)CC(NC(=O)c1cccc(F)c1F)C(=O)Nc1cc[nH]n1` (stereo unspecified) reads -36.4%; that for `c1cnc(NCc2cncc3c2CCN(Cc2cccs2)C3)nc1`, -38.7%; that for `Cc1ccc(Nc2ncnc3c2CCN(CC2CCOC2)CC3)cc1` (stereo unspecified), 29.8%.
With `Cc1nc(CNc2ccccc2CCC(F)(F)F)cs1`, the INHIBITION was -13.6%.
The value for `COc1ccc2c(c1)NC(=O)C2OC(=O)CCc1ccc(F)cc1` (stereo unspecified) was 14.9%; that for `CC1N(CC2CC2)C(=O)COC12CCN(C(=O)c1ccncc1)CC2` (stereo unspecified) was 48.2%.
With `CCc1ccc(C2COCCN2C(=O)Nc2cc(C)on2)o1` (stereo unspecified), the INHIBITION is reported as -107%.
On to `COc1ccccc1CN(Cc1nc(Cc2ccccc2)no1)C1CC1`, for which the INHIBITION stood at 21.3%.
For the compound `O=C(C1CCS(=O)(=O)C1)N1CCN(c2cnccn2)CC1` (stereo unspecified), the INHIBITION stood at 16.7%.
The value for `Cc1cnn(CC2CCCCN2C(=O)c2cccnc2N(C)C)c1` (stereo unspecified) was 15.5%; that for `COc1cc(F)c(NCc2nc3ccccc3n2C)cc1OC` was 59.8%.
For the compound `Cn1ncc(C(=O)N2CCN(S(C)(=O)=O)CC2)c1Cl`, the INHIBITION was found to be -10.95%.
For `Cc1cc(C(=O)NCCC2CN(C)CCO2)c2cccc(C)c2n1` (stereo unspecified), the INHIBITION was 45.9%.
`CCC12CN3CC(CC)(CN(C1)C3c1[nH]c(=O)[nH]c(=O)c1C)C2=O` (stereo unspecified): the INHIBITION was 11.1%.
As to `CC(C)c1ccc(C(C)N2CCCN(C(N)=O)CC2)cc1` (stereo unspecified), the INHIBITION was found to be -18.7%.
As for `CCc1nnsc1C(=O)NC1CCN(CCOc2ccc(Br)cc2)CC1`, the INHIBITION came to 80%.
The result for `O=C(c1cn(CC(=O)N2CCCC2)c2ccccc12)C1CC1` reads 71.7%.
Regarding `CN(C)C(=O)CCS(=O)(=O)Cc1coc(-c2ccc(F)cc2)n1`, the INHIBITION turned out to be -23.4%.
For `CCc1noc(C2CCCCN2C(=O)c2cc(C)oc2C)n1` (stereo unspecified), the INHIBITION is 78.1%.
The result for `Cc1cccc(CN2CCN(Cc3ccccc3)CC(O)C2)n1` (stereo unspecified) reads 16.8%.
Regarding `Cc1nccc(C(=O)N2CCCC2c2noc(C(C)C)n2)n1` (stereo unspecified), the INHIBITION is given as 22.6%.
In the case of `CCc1noc(C(C)Sc2nnc(C3CC3)n2CC(N)=O)n1` (stereo unspecified), the INHIBITION is on record as 29%.
For the compound `NC(=O)CN1CCN(CC2CC2)c2ccccc21`, the INHIBITION is 58.7%.
In the case of `CCc1nccn1CC1CCCN1S(=O)(=O)N1CCCOCC1` (stereo unspecified), the INHIBITION is on record as -9.39%.
For `CCC(CNC(=O)Nc1cnn(CC)c1)N1CCc2ccccc2C1` (stereo unspecified), the INHIBITION is listed as 7.67%.
`N#Cc1ccccc1N1CCN(CCC(=O)N2CCOCC2)CC1`: the INHIBITION is listed as -29.4%.
As to `Cc1ccc(N(C)C2CCN(C(=O)c3n[nH]c4c3CCC4)CC2)nn1`, the INHIBITION was determined as -20.3%.
As to `CCC(CC)C(=O)c1c[nH]c(C(=O)N2CCN(c3ccccc3)CC2)c1`, the INHIBITION is -26.8%.
Turning to `CC(C)c1nnc(NC(=O)N(C)Cc2ccc(C(N)=O)cc2)s1`, the INHIBITION is reported as 22.5%.
As for `CCOc1ccc(Cl)c(C(=O)N2CCCC(N3CCCC3)C2)n1` (stereo unspecified), the INHIBITION is reported as 23.3%.
`Cc1ccc(CN2CCCC3(CCCCN3S(C)(=O)=O)C2)s1` (stereo unspecified): the INHIBITION amounted to 14.9%.
Regarding `CCOC(=O)CCCNC(=O)CN1CCN(c2ncccn2)CC1`, the INHIBITION is on record as 1.81%.
As to `O=S1(=O)NC(c2ccnc(N3CCCC3)n2)=Nc2ccccc21`, the INHIBITION was 33.2%.
As for `NC(=O)Cn1cc(NC(=O)N2CCN(c3ccccc3)CC2)cn1`, the INHIBITION was -65.7%.
The value for `C[C@@H]1CN(C(=O)Cc2ccsc2)C[C@]12CCN(CCN(C)C)C2=O` was 26%; that for `O=C(c1ccc2c(c1)CCC2)N1CC[C@H](O)[C@]2(CCCO2)C1` was 32.3%; that for `O=C(c1cccc(F)c1)N1CCCN(Cc2cscn2)CC1` was -75.2%.
Turning to `N#Cc1c(N)nc2c(c1-c1c[nH]nc1C1CCCCC1)COCC2`, the INHIBITION came to 11.5%.
Turning to `Cn1ccc(CN2CCCC23CCN(Cc2ccccc2F)CC3)n1`, the INHIBITION was determined as 53%.
With `Cc1nccc(N2CCCC(C)(c3[nH]ncc3C(N)=O)C2)n1` (stereo unspecified), the INHIBITION is reported as -7.66%.
On to `CN(Cc1ccco1)C(=O)CN1CCCCC1Cn1cncn1` (stereo unspecified), for which the INHIBITION is 7.67%.
In the case of `CCN(CC)CCCC(C)NC(=O)c1cccnc1-n1cccn1` (stereo unspecified), the INHIBITION is recorded as -7.13%.
Consider `CC(C)Oc1ncnc2c1CCN(Cc1ccoc1)CC2`, for which the INHIBITION is 8.85%.
Turning to `O=C(Nc1cnn(Cc2ccccc2)c1)N1CCN(CCO)CC1`, the INHIBITION worked out at -26.8%.
For `CCC(Nc1nnnn1-c1ccccc1)C(=O)Nc1ccccc1C` (stereo unspecified), the INHIBITION was -19.1%.
On to `c1cncc(-c2nnc([C@H]3CCN(CC4CCCCC4)C3)o2)c1`, for which the INHIBITION was found to be 55.9%.
With `O=C(c1ccco1)N1CC[C@H]2[C@H]1CC(=O)N2c1cccnc1`, the INHIBITION was found to be -5.89%.
With `COC1CCCOC12CCN(C(=O)c1ccc3[nH]nnc3c1)CC2` (stereo unspecified), the INHIBITION is reported as -29.9%.
The result for `Cc1ccc(OCC(C)NS(=O)(=O)N(C)C)cc1` (stereo unspecified) reads 51.5%.
The result for `O=C(Nc1cc(C(F)(F)F)c[nH]c1=O)C1CCCNC1` (stereo unspecified) reads 42.6%.
For `CCN(C)C(=O)c1ccc(N2CCC(Oc3cccc(F)c3)CC2)nc1`, the INHIBITION came to 61%.
`COc1cc2c(cc1CNC(=O)Cc1cc(C)[nH]n1)OC(C)C2` (stereo unspecified): the INHIBITION is 46.6%.
In the case of `O=C1CC2(CCN(S(=O)(=O)c3cccs3)C2)CN1c1ccccc1` (stereo unspecified), the INHIBITION is reported as -0.104%.
The value for `CCCS(=O)(=O)N1Cc2nccn2CC(CN2CCCC2)C1` (stereo unspecified) was 30.3%.
As to `COc1cc(N2CCC3(CCN(Cc4csc(C)n4)C3=O)C2)ncn1` (stereo unspecified), the INHIBITION is recorded as 90.1%.
`COCCN(Cc1ccc(C)cc1)CC1CCOC1` (stereo unspecified): the INHIBITION was 67.4%.
The result for `Cc1nc(CC2CCN(Cc3ccc(CCC(C)(C)O)cc3)CC2)no1` reads 60.7%; that for `Cc1cnn(CCNCC(O)COc2c(C)ccc(C)c2C)c1` (stereo unspecified), 52.7%.
Consider `CC(C)c1cc(C(=O)N2CCN(c3ccc(F)c(Cl)c3)CC2)n(C)n1`, for which the INHIBITION was determined as 50.8%.
The value for `Cc1ccc(Cl)c(NC(=O)c2cccc(CN3CC[C@H](O)C3)c2)c1` was 43.9%.
In the case of `CCOC(=O)Cc1csc(NC(=O)c2ccc(=O)[nH]n2)n1`, the INHIBITION is given as 18.4%.
For the compound `Cc1nc2sccn2c1CNC1(c2ccccc2F)CCCC1`, the INHIBITION came out at 52.4%.
In the case of `O=C(CCc1nc2cc(Br)cnc2[nH]1)NCc1cccnc1`, the INHIBITION is recorded as -2.92%.
The value for `CC(C)c1[nH]c2ncccc2c1CN1CCN(S(=O)(=O)N(C)C)CC1` was -33.6%; that for `O=C(c1ccsc1)N1CC[C@@H](N2CCOCC2)[C@@H]1Cc1ccccc1` was -2.72%.
For `O=S1(=O)CCC(S(=O)(=O)c2cccc(S(=O)(=O)N3CCCCCC3)c2)C1` (stereo unspecified), the INHIBITION was found to be 50.2%.
Regarding `Cc1nc(C2CCN2c2ncccn2)cc(N(C)C)n1` (stereo unspecified), the INHIBITION came to 10.9%.
Consider `CCn1cc2c(n1)CN(Cc1nccs1)CC2COCC1CC1` (stereo unspecified), for which the INHIBITION amounted to 71.1%.
`CCc1cccc(N2CCC(NC(=O)C3CCCO3)CC2)c1` (stereo unspecified): the INHIBITION stood at 48.2%.
The value for `CCN(CC1CN(Cc2ncc[nH]2)CCO1)c1cccnn1` (stereo unspecified) was 11.1%; that for `N#Cc1ccc(C(=O)O)nc1C=Cc1cccc(Cl)c1` was 10.2%; that for `CCN1CCOCC12CCN(C(=O)C1CCC1)CC2` was -22.1%.
As for `CN(C)CCNC(=O)c1ccn(-c2ccc3ccccn23)n1`, the INHIBITION was found to be 13.6%.
The value for `CCCC(=O)N1CCCC1(C)c1nc(C)no1` (stereo unspecified) was -3.97%; that for `COc1cccc(CCC2CCCN(C(=O)C3=NN(C)C(=O)CC3)C2)c1` (stereo unspecified) was 3.47%; that for `CC(C)c1nc(C2CCCN2Cc2cc(=O)n(C)c(=O)n2C)no1` (stereo unspecified) was 33.8%.
Take `CC(=O)NCCNc1nccc(CCC(F)(F)F)n1`: the INHIBITION is -41.8%.
With `CCc1nccn1CC(=O)Nc1cccc(C(=O)OC)c1`, the INHIBITION was -10.9%.
In the case of `N#Cc1cccc(N2CCC(CO)(CCOc3ccccc3)CC2)n1`, the INHIBITION is given as 17.4%.
With `Cc1cc(C)c2nc(CN3CCOCC(O)C3)cc(O)c2c1` (stereo unspecified), the INHIBITION is reported as 17.6%.
In the case of `CN(Cc1ncc(-c2ccccc2C(=O)O)s1)c1ncccn1`, the INHIBITION came out at 12%.
Turning to `CCOCC1CN(S(=O)(=O)C2CC2)Cc2ncn(CC3CC3)c21` (stereo unspecified), the INHIBITION turned out to be 7.53%.
With `CCc1nccn1-c1cccc(C2CCCN2S(=O)(=O)N(C)C)n1` (stereo unspecified), the INHIBITION is given as 36.7%.
`CS(=O)(=O)CCN(CCCO)C1CCc2ccccc21` (stereo unspecified): the INHIBITION is 18.3%.
Take `COc1cc2cc3c(nc2cc1OC)OCCN(Cc1cccs1)C3`: the INHIBITION is -3.94%.
With `Cc1ccc(C(=O)NCCCN(C)S(C)(=O)=O)c(=O)[nH]1`, the INHIBITION was 40.4%.
Regarding `CC(C)C(C)NC(=O)Nc1cccc(OCC#N)c1` (stereo unspecified), the INHIBITION was -16%.
Turning to `CC[C@H](C)[C@H](N)C(=O)N1CC(=O)c2sc(NC3CCCCC3)nc2C1`, the INHIBITION is listed as 35.2%.
`COCCNC(=O)CN1CC=C(n2c(C)nc(=O)c3ccccc32)CC1`: the INHIBITION was 6.33%.
As to `CCc1ccc(CN2CCC3(CC(C(=O)NCC(C)C)=NO3)C2)o1` (stereo unspecified), the INHIBITION amounted to 32.5%.
For the compound `Cc1nonc1NC(=O)C1SCCc2ccccc21` (stereo unspecified), the INHIBITION was found to be -92.8%.
For `Cn1cc(C2COC3(CCN(C(=O)c4cnccn4)CC3)C2)cn1` (stereo unspecified), the INHIBITION is listed as 39.2%.
Regarding `CCc1nn(C)c(Cl)c1CN1CCN(c2ccc(Cl)nn2)CC1`, the INHIBITION stood at 66.6%.
With `O=C(c1ccc[nH]1)N1CCc2c(COCC3CC3)cncc2C1`, the INHIBITION amounted to 14.8%.
On to `CCNc1ncc(C(=O)N2CCc3c(nc(C)nc3N(C)C)C2)cn1`, for which the INHIBITION is reported as 36.7%.
For `O=C1CCCN1CCCNCc1cc(O)c2cccc(F)c2n1`, the INHIBITION is given as -15.8%.
The result for `CC(C)Oc1ccc(C(=O)N2CCCSCC2CN(C)C)cc1` (stereo unspecified) reads 36.6%.
On to `CCc1nnc2n1CCN(C(=O)Cc1nc(-c3ccco3)oc1C)C2`, for which the INHIBITION is reported as -17.6%.
Regarding `O=C1CCC2(CCN(Cc3ccc(F)cc3)CC2)N1CCN1CCCC1`, the INHIBITION was -22.1%.
On to `CC(C)c1ncc2c(n1)CN(CC(=O)Nc1ccc(Cl)cn1)CC2`, for which the INHIBITION is on record as 0.914%.
`OC1(Cn2ccc3ccncc32)CCN(Cc2ccccn2)CC1`: the INHIBITION worked out at 37%.
With `Cc1nc(N2CCCC2)ncc1-c1cc(O)n2ncnc2n1`, the INHIBITION is given as 16.8%.
`O=C(CCN1C(=O)CCC1=O)NCC1(c2c(F)cccc2F)CCCC1`: the INHIBITION was found to be 25.6%.
